Source: PubChem BioAssay (EPA / NIEHS)
The source made the active and inactive calls. Rule for the calls: active = hit-call score of the fitted dose curve at least 0.9, where 1 is the maximum; inactive = score below 0.9.

Read-out: DNA damage-inducible transcript 3 (DDIT3), DDIT3 (gene 1649)
Test: LTEA_HepaRG_DDIT3: Life Technologies and Expression Analysis (LTEA) Assay for DNA damage-inducible transcript 3 (DDIT3) using HepaRG (AID 2283488)
Details: mRNA level, 48 h; actives raise or lower the signal
Summary of the method: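 DDIT3 transcript was quantified by qRT-PCR with ACTB/GAPDH/POLR2A normalization after 48 h chemical treatment of differentiated HepaRG cells in 0.5% DMSO. Dosing was eight-point, half-log, top 100 uM, duplicate wells. Curves fitted bidirectionally versus DMSO.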

Row | SMILES | outcome | AC50
1 | CCCCC(CC)COC(=O)CCCCCCCC(=O)OCC(CC)CCCC (stereo not drawn) | inactive | 
2 | C=CCc1ccc(OC)c(OC)c1 | inactive | 
3 | CC(=O)O | inactive | 
4 | CC(C)(O)c1ccc(CNC(=O)c2cccnc2Oc2ccc(F)cc2)cc1 | inactive | 
5 | NC1CCCCC1 | inactive | 
6 | CC(=O)O[C@]1(C(C)=O)CC[C@H]2[C@@H]3C=C(Cl)C4=CC(=O)[C@@H]5C[C@@H]5[C@]4(C)[C@H]3CC[C@@]21C |  | 18.5 µM (active)
7 | O=C(NS(=O)(=O)/C=C/c1cccs1)c1ccc(F)cc1Br | inactive | 
8 | O=C(O)c1cccnc1 | inactive | 
9 | O=C(Oc1ccccc1)c1cccc(C(=O)Oc2ccccc2)c1 | inactive | 
10 | CCCC(=O)O | inactive | 
11 | COC(=O)CCC(=O)OC | inactive | 
12 | CC(=O)OCC(COC(C)=O)OC(C)=O | inactive | 
13 | O=C1CCCCC1 | inactive | 
14 | CC(COCC(C)OC(=O)c1ccccc1)OC(=O)c1ccccc1 (stereo not drawn) | inactive | 
15 | CC(C)COC(=O)CCCCC(=O)OCC(C)C | inactive | 
16 | CC(C)c1cccc(C(C)C)c1 | inactive | 
17 | C/C=C/c1ccc(OC)cc1 | inactive | 
18 | CN(C)CCCN(C)CCCN(C)C | inactive | 
19 | CCOCCOCCO | inactive | 
20 | CCCCC(CC)COP(=O)(OCC(CC)CCCC)OCC(CC)CCCC (stereo not drawn) | inactive | 
21 | CCCCCCCCCCCCCCCCO | inactive | 
22 | CC(N)=O | inactive | 
23 | CCCCCCC(CCCCCCCCCCC(=O)OCC(COC(C)=O)OC(C)=O)OC(C)=O (stereo not drawn) | inactive | 
24 | NC(=Nc1ccccc1)Nc1ccccc1 |  | 27.6 µM (active)
25 | Cc1cn([C@H]2C=C[C@@H](CO)O2)c(=O)[nH]c1=O | inactive | 
26 | CCCCCCCC(=O)OC | inactive | 
27 | CCCCC(CC)CO (stereo not drawn) | inactive | 
28 | O=C(N[C@@H](c1ccccc1)[C@@H]1CCCCN1)c1cccc(C(F)(F)F)c1Cl |  | 50 µM (active)
29 | CCN(CC)CCOc1ccc(C(=C(Cl)c2ccccc2)c2ccccc2)cc1 |  | 42 µM (active)

Read-out: Pro-epidermal growth factor (Homo sapiens) (UniProt P01133)
Test: LTEA_HepaRG_EGF: Life Technologies and Expression Analysis (LTEA) Assay for Epidermal growth factor (EGF) using HepaRG (AID 2283489)
Details: mRNA level, 48 h; actives raise or lower the signal
Summary of the method: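 Concentration-response mRNA assay: HepaRG cells dosed 48 h (max 100 uM, 0.5% DMSO), EGF measured by qRT-PCR and normalized to ACTB/GAPDH/POLR2A.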

Row | SMILES | outcome
30 | CCCCC(CC)COC(=O)CCCCCCCC(=O)OCC(CC)CCCC (stereo not drawn) | inactive
31 | C=CCc1ccc(OC)c(OC)c1 | inactive
32 | CC(=O)O | inactive
33 | CC(C)(O)c1ccc(CNC(=O)c2cccnc2Oc2ccc(F)cc2)cc1 | inactive
34 | NC1CCCCC1 | inactive
35 | CC(=O)O[C@]1(C(C)=O)CC[C@H]2[C@@H]3C=C(Cl)C4=CC(=O)[C@@H]5C[C@@H]5[C@]4(C)[C@H]3CC[C@@]21C | inactive
36 | O=C(NS(=O)(=O)/C=C/c1cccs1)c1ccc(F)cc1Br | inactive
37 | O=C(O)c1cccnc1 | inactive
38 | O=C(Oc1ccccc1)c1cccc(C(=O)Oc2ccccc2)c1 | inactive
39 | CCCC(=O)O | inactive
40 | COC(=O)CCC(=O)OC | inactive
41 | CC(=O)OCC(COC(C)=O)OC(C)=O | inactive
42 | O=C1CCCCC1 | inactive
43 | CC(COCC(C)OC(=O)c1ccccc1)OC(=O)c1ccccc1 (stereo not drawn) | inactive
44 | CC(C)COC(=O)CCCCC(=O)OCC(C)C | inactive
45 | CC(C)c1cccc(C(C)C)c1 | inactive
46 | C/C=C/c1ccc(OC)cc1 | inactive
47 | CN(C)CCCN(C)CCCN(C)C | inactive
48 | CCOCCOCCO | inactive
49 | CCCCC(CC)COP(=O)(OCC(CC)CCCC)OCC(CC)CCCC (stereo not drawn) | inactive
50 | CCCCCCCCCCCCCCCCO | inactive
51 | CC(N)=O | inactive
52 | CCCCCCC(CCCCCCCCCCC(=O)OCC(COC(C)=O)OC(C)=O)OC(C)=O (stereo not drawn) | inactive
53 | NC(=Nc1ccccc1)Nc1ccccc1 | inactive
54 | Cc1cn([C@H]2C=C[C@@H](CO)O2)c(=O)[nH]c1=O | inactive
55 | CCCCCCCC(=O)OC | inactive
56 | CCCCC(CC)CO (stereo not drawn) | inactive
57 | O=C(N[C@@H](c1ccccc1)[C@@H]1CCCCN1)c1cccc(C(F)(F)F)c1Cl | inactive
58 | CCN(CC)CCOc1ccc(C(=C(Cl)c2ccccc2)c2ccccc2)cc1 | inactive
